The results in this text go back to PubChem BioAssay.

Each structure is given as a SMILES string. Active and inactive are the calls of the source.

Test [1] deals with PRMT1 (protein arginine N-methyltransferase 1). Nature of the test: PRMT1 binders on small-molecule microarrays, primary screen, biochemical, small-molecule microarray, 635 nm fluorescence (AID 1088).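 Further: binding of Prmt1 protein to compounds spotted on small-molecule microarray slides.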 The following applies: small-molecule microarray binding, higher = more signal.
The nature of test [2]: yeast growth modulation, basal conditions, primary screen, YJM789 clinical isolate, OD600, 24 h (AID 1089).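 Further: growth of clinical yeast isolate S. cerevisiae YJM 789 seeded 1000 cells per well; test concentration not given here.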 Particulars: S. cerevisiae YJM789 growth, higher = more signal, called active from +8 up or from −8 down.
Test [3] can be described thus: fission yeast growth modulation, primary screen, strain 972, OD600, 24 h, no modulator (AID 1090).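 Further: basal condition with compound alone and no growth modifier present; test concentration not given here.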 Particulars: S. pombe 972 growth, higher = more signal, called active from +8 up or from −8 down.
A short description of test [4]: S. cerevisiae growth modulation with rapamycin, primary screen, strain BY4716, OD600, 96 h (AID 1091). Further: test concentration not given here. Particulars: higher = more signal, called active from +8 up or from −8 down.
In test [5] the target is Torsin-1A-interacting protein 2 (Homo sapiens) (UniProt Q8NFQ8). Nature of the test: LULL1 binders on small-molecule microarray, primary screen, cell lysate, human LULL1 lysate, 635/667 nm fluorescence (AID 1092).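 Further: probe is lysate of COS7 cells overexpressing human LULL1; score merges per-feature 667 nm fluorescence with signal-to-noise.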 Particulars: hLULL1 lysate binding, 635 nm fluorescence, higher = more signal.
Sequence of Torsin-1A-interacting protein 2 (Homo sapiens) (Q8NFQ8 whole entry, looked up): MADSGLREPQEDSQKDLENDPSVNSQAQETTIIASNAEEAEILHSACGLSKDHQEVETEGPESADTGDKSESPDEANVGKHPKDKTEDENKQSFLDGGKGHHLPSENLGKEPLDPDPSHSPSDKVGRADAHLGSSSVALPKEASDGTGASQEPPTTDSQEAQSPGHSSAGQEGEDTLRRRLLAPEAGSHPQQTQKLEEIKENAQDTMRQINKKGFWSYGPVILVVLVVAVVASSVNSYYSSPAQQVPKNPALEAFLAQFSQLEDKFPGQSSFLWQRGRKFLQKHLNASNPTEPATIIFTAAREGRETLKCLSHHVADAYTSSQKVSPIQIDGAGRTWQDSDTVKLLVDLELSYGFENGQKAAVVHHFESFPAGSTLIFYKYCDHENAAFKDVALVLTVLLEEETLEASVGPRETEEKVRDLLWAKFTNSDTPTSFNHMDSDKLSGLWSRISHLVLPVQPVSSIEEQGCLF
Test [6] is described as follows: E. coli growth modulation, two-sided OD650, primary screen, E. coli filamentation project, strain DRC41, 24 h (AID 1093).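 Further: MC1000 strain lacking acrAB efflux and sulA so SOS filamentation is blocked; test concentration not given here.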 Particulars: OD650, 24 h, higher = more signal, called active from +8 up or from −8 down.
The nature of test [7]: small-molecule microarray binders of probe aLefty2, primary screen, biochemical, biotinylated probe, 635/667 nm fluorescence (AID 1094).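 Further: score merges spot fluorescence near 667 nm with spot signal-to-noise ratio.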 The following applies: higher = more signal.
The subject of test [8] is Noggin (protein binding on small-molecule microarray). Kind of test: Noggin binders on small-molecule microarray, primary screen, biochemical, 635/667 nm fluorescence (AID 1095).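 Further: score merges 667 nm feature fluorescence with signal to noise over triplicate slides.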 Particulars: 635 nm fluorescence, higher = more signal.
In test [9] the target is Neurogenic locus notch homolog protein 3 (Homo sapiens) (UniProt Q9UM47). Nature of the test: NOTCH3 binders on small-molecule microarray, primary screen, biochemical, 635/667 nm fluorescence (AID 1096). The following applies: NOTCH3 binding, 635 nm fluorescence, higher = more signal.
Sequence of Neurogenic locus notch homolog protein 3 (Homo sapiens) (Q9UM47 whole entry, looked up): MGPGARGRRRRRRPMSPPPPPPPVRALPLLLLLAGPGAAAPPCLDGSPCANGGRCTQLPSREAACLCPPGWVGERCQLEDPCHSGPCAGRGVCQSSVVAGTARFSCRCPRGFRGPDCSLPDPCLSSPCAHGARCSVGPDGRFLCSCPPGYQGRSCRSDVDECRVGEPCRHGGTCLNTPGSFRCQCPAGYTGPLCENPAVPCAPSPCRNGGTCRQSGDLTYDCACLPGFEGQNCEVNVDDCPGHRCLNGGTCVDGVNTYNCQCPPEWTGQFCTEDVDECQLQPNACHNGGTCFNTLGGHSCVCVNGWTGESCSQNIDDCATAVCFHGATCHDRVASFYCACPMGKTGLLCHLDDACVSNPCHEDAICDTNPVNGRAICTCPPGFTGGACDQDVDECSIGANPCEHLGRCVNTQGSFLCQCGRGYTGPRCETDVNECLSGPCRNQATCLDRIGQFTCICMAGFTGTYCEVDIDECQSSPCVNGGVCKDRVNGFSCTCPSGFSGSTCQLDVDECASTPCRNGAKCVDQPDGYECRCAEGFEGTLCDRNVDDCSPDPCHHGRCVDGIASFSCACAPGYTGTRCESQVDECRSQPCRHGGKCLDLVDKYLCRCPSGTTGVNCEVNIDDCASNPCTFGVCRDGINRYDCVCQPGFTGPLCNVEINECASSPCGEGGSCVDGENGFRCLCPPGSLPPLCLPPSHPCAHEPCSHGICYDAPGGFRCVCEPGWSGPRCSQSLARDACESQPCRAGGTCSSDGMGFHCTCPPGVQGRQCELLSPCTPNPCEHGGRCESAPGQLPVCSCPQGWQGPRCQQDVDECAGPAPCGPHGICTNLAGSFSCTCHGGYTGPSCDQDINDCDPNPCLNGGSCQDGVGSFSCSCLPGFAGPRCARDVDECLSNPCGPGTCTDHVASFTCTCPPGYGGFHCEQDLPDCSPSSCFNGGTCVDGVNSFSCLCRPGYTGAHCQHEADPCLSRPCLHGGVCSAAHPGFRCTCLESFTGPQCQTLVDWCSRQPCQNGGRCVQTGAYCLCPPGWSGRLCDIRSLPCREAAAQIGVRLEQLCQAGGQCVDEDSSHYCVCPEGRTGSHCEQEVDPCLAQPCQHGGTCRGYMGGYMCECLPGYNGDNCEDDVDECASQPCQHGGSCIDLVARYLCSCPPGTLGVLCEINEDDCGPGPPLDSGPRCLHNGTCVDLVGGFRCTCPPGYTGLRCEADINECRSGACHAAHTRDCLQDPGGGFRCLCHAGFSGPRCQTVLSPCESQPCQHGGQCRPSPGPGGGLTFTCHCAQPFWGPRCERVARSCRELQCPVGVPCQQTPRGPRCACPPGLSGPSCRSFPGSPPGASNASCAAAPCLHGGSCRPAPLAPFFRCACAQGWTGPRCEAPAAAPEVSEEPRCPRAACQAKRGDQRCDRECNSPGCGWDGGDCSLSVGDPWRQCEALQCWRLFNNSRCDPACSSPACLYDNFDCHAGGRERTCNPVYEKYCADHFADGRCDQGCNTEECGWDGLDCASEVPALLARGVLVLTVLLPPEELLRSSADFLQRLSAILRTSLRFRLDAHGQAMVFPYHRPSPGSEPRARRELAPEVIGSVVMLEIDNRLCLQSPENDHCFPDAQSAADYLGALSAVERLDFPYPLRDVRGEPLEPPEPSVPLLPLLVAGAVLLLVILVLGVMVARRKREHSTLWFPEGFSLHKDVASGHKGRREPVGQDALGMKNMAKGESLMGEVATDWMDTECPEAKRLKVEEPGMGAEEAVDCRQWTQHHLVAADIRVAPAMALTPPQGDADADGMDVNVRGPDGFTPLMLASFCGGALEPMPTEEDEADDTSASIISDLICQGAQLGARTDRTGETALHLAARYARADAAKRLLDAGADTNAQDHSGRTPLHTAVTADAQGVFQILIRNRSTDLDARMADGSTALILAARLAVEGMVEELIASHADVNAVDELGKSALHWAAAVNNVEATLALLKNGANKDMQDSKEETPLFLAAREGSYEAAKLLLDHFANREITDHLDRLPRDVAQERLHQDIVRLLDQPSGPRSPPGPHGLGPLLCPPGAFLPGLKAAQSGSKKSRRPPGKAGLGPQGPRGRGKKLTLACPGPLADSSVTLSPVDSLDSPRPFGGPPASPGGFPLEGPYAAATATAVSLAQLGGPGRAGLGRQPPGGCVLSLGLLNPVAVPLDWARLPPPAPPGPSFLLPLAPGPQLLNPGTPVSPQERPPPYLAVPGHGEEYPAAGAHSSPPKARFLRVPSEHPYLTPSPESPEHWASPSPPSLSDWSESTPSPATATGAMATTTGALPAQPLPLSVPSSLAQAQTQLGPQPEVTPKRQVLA
Test [10] can be described thus: small-molecule microarray binders of probe aEGFR, primary screen, biochemical, biotinylated probe, 635/667 nm fluorescence (AID 1097).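 Further: probe is a biotinylated anti-EGFR antibody binding compounds printed on slides; score combines fluorescence near 667 nm and signal to noise of each spot.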 The following applies: higher = more signal.

Take `C=C/C=C/[C@@H]1C(=C)CN([C@@H](Cc2ccccc2)C(=O)OC)[C@H]1[C@@H](O)Cc1ccccc1`: the composite z-score in test [1] is 1.44; in [5], 1.57; in test [7], -0.0975; in test [8], 0.0905; in test [9], 0.731; in [10], -0.0228. Further, the z-score in test [2] is -0.03 (inactive); in test [3] it was -1.63 (inactive); in test [4], 0.415 (inactive); in test [6], 0.85 (inactive).
For `C[C@@H]1ON(c2ccc(I)cc2)[C@H](c2ccc(OC(=O)OC(C)(C)C)cc2)[C@H]1C(=O)N1C(=O)OC[C@H]1Cc1ccccc1`, the composite z-score in test [1] is 1.35; in [5] it was 2.08; in [7], -0.0736; in [8] it was 0.447; in test [9], 1.02; in test [10], -0.0351. The z-score is -0.0865 (inactive) in test [2], -1.73 (inactive) in [3], 1.9 (inactive) in test [4] and 1.77 (inactive) in test [6].
Regarding `C=C[C@H](C)[C@H](OC(=O)Nc1ccc(OC)cc1)c1ccc(OCCO)cc1`, the composite z-score is -0.173 in test [1]; 0.038 in [5]; -0.129 in test [7]; -1.14 in test [8]; -0.36 in test [9]; -0.216 in test [10]. The z-score in [2] was 0.164 (inactive); in test [3], -2.2 (inactive); in [4] it was -1.43 (inactive); in [6] it was 2.01 (inactive).
On to `C=CCN1C(=O)[C@]2(O[C@H](CCO)[C@@H]([Si](C)(C)c3ccc(OC)cc3)[C@@H]2C)c2cc(NC(=O)c3ccc(OC)cc3)ccc21`, for which the composite z-score in test [1] was 1.5; in test [5], 0.739; in test [7], -0.166; in [8] it was 1.62; in [9], 0.924; in test [10] it was -0.111. Moreover, the z-score in test [2] was 0.405 (inactive); in test [3], -1.91 (inactive); in [4], 2.89 (inactive); in test [6] it was 0.577 (inactive).
Consider `COc1cc2c(cc1O)C(c1ccc(CN3CCCC3)cc1)N(C)CC2` (stereo not given), for which the composite z-score in [1] was -1.16; in [5] it was 0.54; in test [7], -0.316; in test [8], -0.814; in [9] it was -0.579; in test [10], -0.191. Further, the z-score was 0.526 (inactive) in test [2], -0.262 (inactive) in [3], 0.539 (inactive) in [4] and 0.774 (inactive) in test [6].
Take `COC(=O)c1c2oc(c1C(=O)OC)C(=O)N1CCC[C@H]1Cn1nncc1CN(Cc1ccccc1)C(=O)N[C@H](CO)CC2`: the composite z-score is 0.97 in [1]; 0.983 in test [5]; -0.116 in test [7]; 0.743 in [8]; 0.2 in test [9]; 0.471 in test [10]. Besides, the z-score is 0.955 (inactive) in test [2], -0.086 (inactive) in [3], 0.613 (inactive) in test [4] and 1.24 (inactive) in [6].
Regarding `C=CC[C@H](OC(=O)Nc1ccc(SC)cc1)c1ccc(OCCO)cc1`, the composite z-score was -0.693 in [1]; 0.639 in [5]; -0.15 in [7]; 0.732 in test [8]; 0.201 in test [9]; -0.19 in test [10]. The z-score was -0.739 (inactive) in test [2], -2.94 (inactive) in test [3], -0.598 (inactive) in [4] and 0.951 (inactive) in test [6].
For the compound `CC(C)c1ccc(NN2C(C(O)Cc3ccccc3)C=CC3C(=O)N(c4ccccc4)C(=O)C32)cc1` (stereo not given), the composite z-score came to 1.48 in test [1]; 3.51 in test [5]; 0.388 in test [7]; 0.294 in test [8]; 1.07 in test [9]; 0.205 in test [10]. Moreover, the z-score in test [2] is -0.619 (inactive); in test [3], -0.699 (inactive); in test [4] it was 0.844 (inactive); in test [6] it was -1.36 (inactive).
Take `O=C1C2C=CC(C(O)c3ccco3)N(Nc3ccccc3)C2C(=O)N1c1ccccc1` (stereo not given): the composite z-score in test [1] is -0.182; in [5], 1.13; in [7], -0.147; in test [8], -0.569; in [9] it was 0.504; in [10], -0.192. The z-score in test [2] was 0.928 (inactive); in [3], 0.0851 (inactive); in test [4], 0.662 (inactive); in test [6], -0.353 (inactive).
As for `C=CCC(OC(C)=O)[C@@H]1[C@@H](N(Cc2cc3ccccc3o2)C(=O)c2ccc(-c3ccccc3)cc2)c2cc(OCCCO)ccc2N1C(=O)Cc1ccc(OC)cc1` (stereo not given in full), the composite z-score in test [1] is -0.826; in test [5], -0.299; in [7], -0.0766; in test [8], 0.18; in test [9] it was -0.364; in test [10] it was -0.0353. Also, the z-score is 0.21 (inactive) in test [2], 0.443 (inactive) in [3], 0.945 (inactive) in [4] and -1.02 (inactive) in [6].
As to `O=C1C2C=CC(C(O)c3cc(C(F)(F)F)cc(C(F)(F)F)c3)N(Nc3ccccc3F)C2C(=O)N1c1ccccc1` (stereo not given), the composite z-score in [1] was 1.11; in test [5], 3.19; in [7], 0.0655; in test [8], -0.989; in test [9], 1.07; in test [10], 0.0061. The z-score was 0.503 (inactive) in [2], 0.854 (inactive) in test [3], 6.9 (inactive) in test [4] and -1.99 (inactive) in test [6].
On to `COCCOC(=O)N1C(=O)[C@@]2(c3cc(C#CCNC(N)=O)ccc31)[C@H](c1ccc(OCCO)cc1)N1[C@H](c3ccccc3)[C@H](c3ccccc3)OC(=O)[C@H]1[C@@H]2C(=O)NC[C@H](O)c1ccccc1`, for which the composite z-score was 1.57 in [1]; 2.44 in [5]; 0.19 in test [7]; 1.1 in [8]; 1.06 in test [9]; 0.0671 in test [10]. Also, the z-score is 2.3 (inactive) in test [2], 3.07 (inactive) in [3], 4.91 (inactive) in test [4] and 0.925 (inactive) in [6].
As to `O=C(N1CCOCC1)[C@@]1(CCS(=O)(=O)c2ccccc2)N=C(c2ccc(OCCCO)cc2)O[C@H]1c1ccccc1`, the composite z-score in test [1] is 1.44; in test [5], 3.56; in test [7], 0.352; in [8], 0.136; in test [9], 1.15; in test [10], 0.156. For the same compound, the z-score in [2] is 0.487 (inactive); in test [3], 0.395 (inactive); in test [4], -0.0156 (inactive); in test [6], 0.746 (inactive).
For the compound `Cc1ccc(N2C(=O)c3ccccc3[C@](C)(C(=O)NCc3ccccc3)[C@@H]2c2ccc(CO)cc2)nc1`, the composite z-score in [1] was 0.596; in test [5] it was 0.945; in [7], 0.0781; in [8], 0.184; in test [9], -0.456; in test [10], 0.108. Moreover, the z-score is 0.34 (inactive) in test [2], -0.72 (inactive) in [3], -0.0557 (inactive) in test [4] and 0.148 (inactive) in [6].
